Reference: PubChem BioAssay (Tox21)
Unmarked numbers belong to inactive results. Records with an inconclusive call do not appear. Entries that show only a call come without a potency. Calls of active or inactive are those of the source. Unless noted, calls come from the whole dose curve.

Experiments:
[1] = Nuclear factor erythroid 2-related factor 2/antioxidant responsive element (Nrf2/ARE) small molecule agonists: qHTS cell viability counter screen in human keratinocytes (AID 1919968; active = well fitted curve in the direction sought with a large enough effect in the repeat runs; an effect the other way counts as inactive or inconclusive; note: nearly all actives have a fitted effect of over 55% in size)
Method in brief: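 KeratinoSens HaCaT cells, 1,500/well, preincubated 5 h, then exposed to compounds in DMSO for 23 h at 37 C/5% CO2. Viability read as CellTiter-Fluor fluorescence after 1 h, in the same wells as the ARE-luciferase read.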

[2] = molecular target: Gonadotropin-releasing hormone receptor (Homo sapiens) (UniProt P30968); experiment: Human gonadotropin-releasing hormone receptor (GnRHR) small molecule agonists, calcium flux assay in GnRHR-HEK293 cells (AID 1920063); note: nearly all actives have a fitted effect of over 35% in size
Method in brief: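 HEK293 cells stably expressing human GnRHR were dye-loaded for 1 h at 37 C. Compound was added in agonist mode and fluorescence (Ex/Em 480/540) recorded kinetically for 3 min. Fifteen concentrations, triplicates.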

[3] = molecular target: KiSS-1 receptor (Homo sapiens) (UniProt Q969F8); experiment: Human kisspeptin (KISS1R) small molecule agonists, calcium flux assay in KISS1R-HEK293 cells (AID 1920064; active = well fitted curve in the direction sought with a large enough effect in the repeat runs; an effect the other way counts as inactive or inconclusive)
Method in brief: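 HEK293 cells stably expressing human KISS1R were loaded with calcium dye for 1 h at 37 C, then given compound; fluorescence (Ex/Em 480/540) was read kinetically for 3 min. Fifteen concentrations, triplicate.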

[4] = G protein-coupled receptor (GPCR) small molecule agonists, calcium flux assay: HEK293 wild type cell line counter screen (AID 1920065)
Method in brief: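 Wild-type HEK293 cells plated 18 h, loaded with calcium dye 1 h at 37 C, then compounds added in agonist mode (ATP as positive control). Kinetic fluorescence Ex/Em 480/540 recorded 3 min at 1 sec intervals; 15 concentrations, triplicate.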

[5] = p53 small molecule agonists, cell-based qHTS assay with human liver microsomes: qHTS cell viability counter screen (AID 1963579); note: nearly all actives have a fitted effect of over 45% in size
Method in brief: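 Viability of p53RE-bla cells is measured as CellTiter-Glo luminescence following a 16 h, 37 C incubation with compound, liver microsomes from human donors and NADPH.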

[6] = p53 small molecule agonists, cell-based qHTS assay with rat liver microsomes: qHTS cell viability counter screen (AID 1963580); note: nearly all actives have a fitted effect of over 45% in size
Method in brief: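 HCT-116 p53RE-bla, 4,000 cells/well, 5 h pre-incubation; cpd + rat liver microsomes 0.5 mg/mL + NADPH 0.5 mg/mL (final); 16 h, 37 C; CellTiter-Glo, 30 min RT; luminescence.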

[7] = p53 small molecule agonists, cell-based qHTS assay: qHTS cell viability counter screen (AID 1963581); note: nearly all actives have a fitted effect of over 45% in size
Method in brief: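 p53RE-bla HCT-116 cells, compounds added 5 h after plating and incubated 16 h at 37 C. Cytotoxicity measured in the same wells as intracellular ATP by CellTiter-Glo luminescence after 30 min at room temperature.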

[8] = molecular target: 5-hydroxytryptamine receptor 2A (Homo sapiens) (UniProt P28223); experiment: 5-hydroxytryptamine receptor 2A (HTR2A) small molecule antagonists, cell-based qHTS assay (AID 1963586); note: nearly all actives have a fitted effect of over 45% in size; note: potency is the fitted concentration of half-maximal effect
Method in brief: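 Antagonist-mode intracellular calcium assay: DOI (4 nM) added after 5 min compound pre-incubation at room temperature to dye-loaded HTR2A-CHO cells. Fluorescence followed for 3 min, sampled every second.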

[9] = molecular target: 5-hydroxytryptamine receptor 2A (Homo sapiens) (UniProt P28223); experiment: 5-hydroxytryptamine receptor 2A (HTR2A) small molecule agonists, cell-based qHTS assay (AID 1963587); note: nearly all actives have a fitted effect of over 30% in size; note: potency is the fitted concentration of half-maximal effect
Method in brief: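 Kinetic calcium-flux fluorescence (2 min, 1 sec intervals) after compound addition in agonist mode. HTR2A-CHO cells were cultured 18 h, then dye-loaded 1 h at 37 C.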

[10] = molecular target: Muscarinic acetylcholine receptor M1 (Homo sapiens) (UniProt P11229); experiment: Cholinergic receptor muscarinic 1 (CHRM1) small molecule antagonists, cell-based qHTS assay (AID 1963588); note: nearly all actives have a fitted effect of over 40% in size; note: potency is the fitted concentration of half-maximal effect
Method in brief: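 CHRM1-CHO calcium-flux assay, antagonist mode. Cells were seeded 18 h, dye-loaded 1 h at 37 C and given compound for 5 min at RT, then acetylcholine was added at 50nM. FDSS fluorescence was read 3 min; 15 concentrations, three runs.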

[11] = molecular target: Muscarinic acetylcholine receptor M1 (Homo sapiens) (UniProt P11229); experiment: Cholinergic receptor muscarinic 1 (CHRM1) small molecule agonists, cell-based qHTS assay (AID 1963589); note: nearly all actives have a fitted effect of over 35% in size
Method in brief: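 CHO cells stably expressing human CHRM1 were loaded with calcium dye for 1 h at 37 C, then compound was added in agonist mode. Intracellular calcium fluorescence was followed kinetically at 1 s intervals. Fifteen concentrations were tested in three independent runs.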

[12] = cAMP Responsive Elements (CRE) small molecule agonists, cell-based qHTS assay (AID 1963590)
Method in brief: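 CRE-bla HEK 293T cells, 2,000/well in DMEM with 10% dialyzed FBS and 25 mM HEPES, pre-incubated 18 h at 37 C, then exposed to compound 3 h at 37 C. Beta-lactamase reporter read with LiveBLAzer B/G FRET substrate after 2 h at room temperature.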

[13] = cAMP Responsive Elements (CRE) small molecule antagonists, cell-based qHTS assay (AID 1963591; active = well fitted inhibition curve with a large enough effect in the signal ratio in the repeat runs, not every such curve was filed as active; the % refers to the signal ratio)
Method in brief: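 CRE-bla HEK293T cells plated 18 h, then given compound plus NKH477 at 0.25 uM final for 3 h at 37C. Beta-lactamase reporter read with LiveBLAzer B/G FRET substrate after 2 h at room temperature.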

[14] = molecular target: Beta-2 adrenergic receptor (Homo sapiens) (UniProt P07550); experiment: Adrenergic beta2 receptor (ADRB2) small molecule antagonists, cell-based qHTS assay (AID 1963592); note: series mostly up to about 92 µM; nearly all actives have a fitted effect of over 50% in size
Method in brief: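 Cells (CHO, stable ADRB2 overexpression) incubated 18-20hr at 37C; compounds added from DMSO; agonist mix (1nM isoproterenol, 100uM IBMX, 25uM Ro-20-1724) added; 0.5hr RT; d2-cAMP and anti-cAMP-cryptate added; 1hr RT; 665/615 nm read.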

[15] = molecular target: D(2) dopamine receptor (Homo sapiens) (UniProt P14416); experiment: Dopamine D2 receptor (DRD2) small molecule agonists, cell-based qHTS assay (AID 1963594); note: nearly all actives have a fitted effect of over 35% in size
Method in brief: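 cAMP accumulation in DRD2-HEK293 cells measured by HTRF after 1 h detection; compounds added 10 min before NKH477 (200nM […]) forskolin-analogue stimulation, 30 min at room temperature, with Ro20-1724 present at 0.1 mM final.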

[16] = molecular target: D(2) dopamine receptor (Homo sapiens) (UniProt P14416); experiment: Dopamine D2 receptor (DRD2) small molecule antagonists, cell-based qHTS assay (AID 1963595; active = well fitted inhibition curve with a large enough effect in the signal ratio in the repeat runs, with a control signal flat; the % refers to the signal ratio; note: potency is the fitted concentration of half-maximal effect)
Method in brief: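 Stable D2 receptor HEK293 line, 24 h after seeding. Compound preincubated 10 min, then quinpirole (12 nM) with forskolin analogue NKH477 (200 nM), 30 min, room temperature. Detection by time-resolved FRET of cAMP.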

[17] = molecular target: Beta-2 adrenergic receptor (Homo sapiens) (UniProt P07550); experiment: Adrenergic beta2 receptor (ADRB2) small molecule agonists, cell-based qHTS assay (AID 1963593);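 note: CHO cells stably overexpressing human ADRB2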
Method in brief: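 CHO cells stably over-expressing ADRB2 were plated overnight at 37C, then dosed with compounds plus a stimulation mix containing 100uM IBMX and 25uM Ro-20-1724 for 0.5hr at room temperature. cAMP was measured by HTRF competition, 1hr.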

Chain of 5-hydroxytryptamine receptor 2A (Homo sapiens) (P28223 whole entry, looked up): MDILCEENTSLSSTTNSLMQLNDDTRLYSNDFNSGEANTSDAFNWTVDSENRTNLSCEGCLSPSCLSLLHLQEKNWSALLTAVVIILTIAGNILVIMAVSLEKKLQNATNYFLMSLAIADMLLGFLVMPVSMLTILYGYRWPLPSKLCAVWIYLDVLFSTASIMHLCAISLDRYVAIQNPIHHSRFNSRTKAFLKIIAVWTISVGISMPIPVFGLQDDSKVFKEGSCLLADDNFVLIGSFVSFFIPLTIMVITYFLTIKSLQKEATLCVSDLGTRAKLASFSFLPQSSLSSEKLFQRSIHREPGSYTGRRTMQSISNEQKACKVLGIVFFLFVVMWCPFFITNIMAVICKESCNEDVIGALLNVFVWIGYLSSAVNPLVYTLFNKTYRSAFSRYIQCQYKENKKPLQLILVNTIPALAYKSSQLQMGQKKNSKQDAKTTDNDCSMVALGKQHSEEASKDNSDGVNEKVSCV
Chain of Beta-2 adrenergic receptor (Homo sapiens) (P07550 whole entry, looked up): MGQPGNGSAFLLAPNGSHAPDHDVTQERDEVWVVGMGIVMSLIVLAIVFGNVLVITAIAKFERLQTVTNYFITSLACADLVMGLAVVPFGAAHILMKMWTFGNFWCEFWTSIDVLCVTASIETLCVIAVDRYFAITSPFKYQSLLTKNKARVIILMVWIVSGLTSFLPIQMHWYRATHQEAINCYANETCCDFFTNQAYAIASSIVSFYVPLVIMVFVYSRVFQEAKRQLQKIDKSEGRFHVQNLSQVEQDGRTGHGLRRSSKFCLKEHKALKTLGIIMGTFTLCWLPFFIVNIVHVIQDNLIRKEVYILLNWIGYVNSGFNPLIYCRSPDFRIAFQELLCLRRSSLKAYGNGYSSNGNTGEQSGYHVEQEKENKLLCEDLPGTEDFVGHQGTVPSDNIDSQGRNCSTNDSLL
Chain of Muscarinic acetylcholine receptor M1 (Homo sapiens) (P11229 whole entry, looked up): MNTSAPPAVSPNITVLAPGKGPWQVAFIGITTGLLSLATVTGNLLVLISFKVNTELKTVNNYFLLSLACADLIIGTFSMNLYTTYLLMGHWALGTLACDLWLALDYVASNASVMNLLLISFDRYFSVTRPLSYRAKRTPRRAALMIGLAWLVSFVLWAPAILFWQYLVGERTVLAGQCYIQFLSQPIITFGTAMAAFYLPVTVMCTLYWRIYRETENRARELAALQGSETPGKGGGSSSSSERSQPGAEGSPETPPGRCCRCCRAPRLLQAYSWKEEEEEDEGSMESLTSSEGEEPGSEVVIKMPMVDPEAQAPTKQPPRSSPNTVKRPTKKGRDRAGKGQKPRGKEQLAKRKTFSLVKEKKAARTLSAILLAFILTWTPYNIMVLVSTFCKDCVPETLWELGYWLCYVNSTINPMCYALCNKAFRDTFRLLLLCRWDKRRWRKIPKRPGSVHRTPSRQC
Chain of KiSS-1 receptor (Homo sapiens) (Q969F8 whole entry, looked up): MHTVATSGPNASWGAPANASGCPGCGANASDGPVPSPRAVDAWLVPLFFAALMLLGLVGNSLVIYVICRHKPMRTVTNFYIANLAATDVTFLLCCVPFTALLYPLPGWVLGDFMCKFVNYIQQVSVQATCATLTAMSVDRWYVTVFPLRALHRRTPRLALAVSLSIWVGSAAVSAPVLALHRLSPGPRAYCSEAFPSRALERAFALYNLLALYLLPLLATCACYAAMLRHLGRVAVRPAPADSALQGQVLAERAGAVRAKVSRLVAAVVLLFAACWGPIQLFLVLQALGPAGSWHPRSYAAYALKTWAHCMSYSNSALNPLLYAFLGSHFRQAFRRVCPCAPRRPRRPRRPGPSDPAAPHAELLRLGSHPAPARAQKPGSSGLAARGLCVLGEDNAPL
Chain of Gonadotropin-releasing hormone receptor (Homo sapiens) (P30968 whole entry, looked up): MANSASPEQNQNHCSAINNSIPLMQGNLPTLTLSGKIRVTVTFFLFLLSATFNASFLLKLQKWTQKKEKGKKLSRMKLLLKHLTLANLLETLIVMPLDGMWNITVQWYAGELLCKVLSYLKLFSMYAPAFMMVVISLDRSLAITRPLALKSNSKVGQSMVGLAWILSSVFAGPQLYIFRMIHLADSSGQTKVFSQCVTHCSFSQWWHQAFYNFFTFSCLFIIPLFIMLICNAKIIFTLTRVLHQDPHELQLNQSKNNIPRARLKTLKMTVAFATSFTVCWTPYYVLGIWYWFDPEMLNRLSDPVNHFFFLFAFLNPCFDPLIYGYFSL
Chain of D(2) dopamine receptor (Homo sapiens) (P14416 whole entry, looked up): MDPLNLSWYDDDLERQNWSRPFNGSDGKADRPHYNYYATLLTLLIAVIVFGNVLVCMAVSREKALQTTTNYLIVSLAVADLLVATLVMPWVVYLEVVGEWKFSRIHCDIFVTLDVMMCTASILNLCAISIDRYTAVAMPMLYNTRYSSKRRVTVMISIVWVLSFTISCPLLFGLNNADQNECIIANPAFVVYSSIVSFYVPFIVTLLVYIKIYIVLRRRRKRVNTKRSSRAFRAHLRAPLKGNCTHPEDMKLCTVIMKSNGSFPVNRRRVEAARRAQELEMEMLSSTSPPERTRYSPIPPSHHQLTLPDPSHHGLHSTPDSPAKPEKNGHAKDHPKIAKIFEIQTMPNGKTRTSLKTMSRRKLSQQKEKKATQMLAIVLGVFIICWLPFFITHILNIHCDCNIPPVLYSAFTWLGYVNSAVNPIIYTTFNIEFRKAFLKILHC

Structure (SMILES): COC(=O)CCS
- Potency [1]: inactive
- Potency [2]: inactive
- Potency [3]: inactive
- Potency [4]: inactive
- Potency [5]: inactive
- Potency [6]: inactive
- Potency [7]: inactive
- Potency [8]: inactive
- Potency [9]: inactive
- Potency [10]: inactive
- Potency [11]: inactive
- Potency [12]: inactive
- Potency [13]: inactive
- Potency [14]: inactive
- Potency [15]: inactive
- Potency [16]: inactive

Structure (SMILES): C=CC(=C)CCCC(C)(C)OC(C)=O
- Potency [1]: inactive
- Potency [2]: inactive
- Potency [3]: inactive
- Potency [4]: inactive
- Potency [5]: inactive
- Potency [6]: inactive
- Potency [7]: inactive
- Potency [8]: inactive
- Potency [9]: inactive
- Potency [10]: inactive
- Potency [11]: inactive
- Potency [12]: inactive
- Potency [14]: inactive
- Potency [17]: inactive
- Potency [15]: inactive
- Potency [16]: inactive

Structure (SMILES): Nc1nc(Cl)cc(Cl)n1
- Potency [1]: inactive
- Potency [2]: inactive
- Potency [3]: inactive
- Potency [4]: inactive
- Potency [5]: inactive
- Potency [6]: inactive
- Potency [7]: inactive
- Potency [8]: inactive
- Potency [9]: inactive
- Potency [10]: inactive
- Potency [11]: inactive
- Potency [14]: inactive
- Potency [15]: inactive

Structure (SMILES): CO[C@]12C[C@@H](COC(=O)c3cncc(Br)c3)CN(C)[C@@H]1Cc1cn(C)c3cccc2c13
- Potency [1]: inactive
- Potency [2]: inactive
- Potency [3]: inactive
- Potency [4]: inactive
- Potency [5]: inactive
- Potency [6]: inactive
- Potency [7]: inactive
- Potency [8]: 0.0729 µM (active)
- Potency [9]: 0.0849 µM (active)
- Potency [10]: 8.18 µM (active)
- Potency [11]: inactive
- Potency [12]: inactive
- Potency [13]: inactive
- Potency [15]: inactive
- Potency [16]: 26.6 µM (active)

Structure (SMILES): CCC(CC)CO
- Potency [1]: inactive
- Potency [2]: inactive
- Potency [3]: inactive
- Potency [4]: inactive
- Potency [5]: inactive
- Potency [6]: inactive
- Potency [7]: inactive
- Potency [8]: inactive
- Potency [9]: inactive
- Potency [11]: inactive
- Potency [12]: inactive
- Potency [13]: inactive
- Potency [14]: inactive
- Potency [17]: inactive
- Potency [15]: inactive
- Potency [16]: inactive

Structure (SMILES): Oc1cccc(Nc2ccccc2)c1
- Potency [1]: inactive
- Potency [2]: inactive
- Potency [3]: inactive
- Potency [4]: inactive
- Potency [5]: inactive
- Potency [6]: inactive
- Potency [7]: inactive
- Potency [10]: inactive
- Potency [11]: inactive
- Potency [12]: inactive
- Potency [13]: inactive
- Potency [14]: inactive
- Potency [15]: inactive
- Potency [16]: inactive

Structure (SMILES): C[C@@H]1CN(c2c(F)c(F)c3c(=O)c(C(=O)O)cn(C4CC4)c3c2F)C[C@H](C)N1
- activity change, negative = cytotoxicity [1]: -4.39% [at 19 µM]
- activity change [2]: 0.18% [at 11.8 µM, hits give high values]
- activation [3]: -0.0587% [at 15.8 µM]
- activation [4]: -1.01% [at 11.8 µM]
- activity change, negative = cytotoxicity [5]: 0.644% [at 13.5 µM]
- activity change, negative = cytotoxicity [6]: 9.6% [at 13.5 µM]
- activity change, negative = cytotoxicity [7]: -8.27% [at 13.5 µM]
- activation [9]: -2.83% [at 15.9 µM]
- activity, negative = inhibition [10]: 7.07% [at 12.6 µM]
- activation [11]: -1.01% [at 15.8 µM]
- activation [12]: -2.17% [at 19 µM]
- activity change, negative = inhibition [14]: -4.7% [at 19 µM]
- activation [15]: 18.6% [at 19 µM]
- activity change, negative = inhibition [16]: -0.82% [at 18.9 µM]
